{
  "source": "the supplement of paper PMC4206461",
  "note": "A number with no mark means an inactive call.",
  "data": [
    {"tested_on": "Pseudomonas aeruginosa PA14 wild type", "assay": "respiration area under curve with compound as sole nitrogen source, 24 h (OmniLog AUC (arbitrary units)); higher = more respiration / better utilisation as nitrogen source, active = 2000 or more", "procedure": "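Biolog Phenotype MicroArray plates PM6-PM8: each di/tripeptide is the sole nitrogen source (IF-0 medium with succinate/ferric citrate and dye mix A). Tetrazolium reduction was read in the OmniLog every 15 min for 24 h at 37°C and summarised as area under the respiration curve (arbitrary units). The paper counts values below 2000 as no respiration and above 8000 as solid respiration. Replicate datasets are averaged.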", "values": [
      {"smiles": "N[C@@H](CC(=O)O)C(=O)N[C@@H](Cc1c[nH]c2ccccc12)C(=O)O", "note": "(plate: PM6)", "respiration area under curve": "2310 (active)"},
      {"smiles": "CC[C@H](C)[C@H](N)C(=O)N[C@@H](CCC(N)=O)C(=O)O", "note": "(plate: PM6)", "respiration area under curve": "7450 (active)"},
      {"smiles": "N[C@@H](Cc1ccccc1)C(=O)N[C@@H](CO)C(=O)O", "note": "(plate: PM7)", "respiration area under curve": "7630 (active)"},
      {"smiles": "CC(C)C[C@H](NC(=O)[C@@H](N)CC(C)C)C(=O)O", "note": "(plate: PM6)", "respiration area under curve": "3640 (active)"},
      {"smiles": "C[C@H](NC(=O)[C@@H](N)CCC(=O)O)C(=O)O", "note": "(plate: PM8)", "respiration area under curve": "9190 (active)"},
      {"smiles": "CSCC[C@H](N)C(=O)N[C@@H](CCC(N)=O)C(=O)O", "note": "(plate: PM7)", "respiration area under curve": "9160 (active)"},
      {"smiles": "CC[C@H](C)[C@H](N)C(=O)N[C@H](C(=O)O)[C@@H](C)CC", "note": "(plate: PM6)", "respiration area under curve": "2030 (active)"},
      {"smiles": "NC(N)=NCCC[C@H](N)C(=O)N[C@@H](Cc1ccccc1)C(=O)O", "note": "(plate: PM6)", "respiration area under curve": "9420 (active)"},
      {"smiles": "NC(=O)CC[C@H](N)C(=O)NCC(=O)O", "note": "(plate: PM6)", "respiration area under curve": "7270 (active)"},
      {"smiles": "CSCC[C@H](N)C(=O)NCC(=O)O", "note": "(plate: PM7)", "respiration area under curve": "5050 (active)"},
      {"smiles": "N[C@@H](Cc1ccccc1)C(=O)N[C@@H](Cc1c[nH]c2ccccc12)C(=O)O", "note": "(plate: PM7)", "respiration area under curve": 524},
      {"smiles": "NCC(=O)NCC(=O)NCC(=O)O", "note": "(plate: PM8)", "respiration area under curve": "7740 (active)"},
      {"smiles": "CSCC[C@H](N)C(=O)N[C@@H](Cc1ccccc1)C(=O)O", "note": "(plate: PM7)", "respiration area under curve": 1400},
      {"smiles": "N[C@@H](CO)C(=O)NCC(=O)O", "note": "(plate: PM7)", "respiration area under curve": "8430 (active)"},
      {"smiles": "NC(=O)CC[C@H](NC(=O)[C@@H](N)CO)C(=O)O", "note": "(plate: PM8)", "respiration area under curve": "9860 (active)"},
      {"smiles": "N[C@@H](CC(=O)O)C(=O)N[C@@H](CCC(=O)O)C(=O)O", "note": "(plate: PM6)", "respiration area under curve": 291},
      {"smiles": "O=C(O)CNC(=O)[C@@H]1CCCN1", "note": "(plate: PM7)", "respiration area under curve": "10100 (active)"},
      {"smiles": "C[C@H](N)C(=O)N[C@@H](Cc1c[nH]c2ccccc12)C(=O)O", "note": "(plate: PM6)", "respiration area under curve": "4490 (active)"},
      {"smiles": "CC(C)[C@H](N)C(=O)N[C@@H](Cc1ccc(O)cc1)C(=O)N[C@H](C(=O)O)C(C)C", "note": "(plate: PM8)", "respiration area under curve": "8370 (active)"},
      {"smiles": "CC(C)[C@H](NC(=O)[C@@H](N)CCCN=C(N)N)C(=O)O", "note": "(plate: PM6)", "respiration area under curve": "8950 (active)"},
      {"smiles": "CC[C@H](C)[C@H](N)C(=O)N[C@H](C(=O)O)C(C)C", "note": "(plate: PM6)", "respiration area under curve": "6570 (active)"},
      {"smiles": "CC(C)[C@H](N)C(=O)N[C@@H](CCCN=C(N)N)C(=O)O", "note": "(plate: PM7)", "respiration area under curve": "14300 (active)"},
      {"smiles": "CC[C@H](C)[C@H](N)C(=O)NCC(=O)O", "note": "(plate: PM6)", "respiration area under curve": "4940 (active)"},
      {"smiles": "CSCC[C@H](NC(=O)[C@@H](N)CCCN=C(N)N)C(=O)O", "note": "(plate: PM6)", "respiration area under curve": "10500 (active)"},
      {"smiles": "NCC(=O)NCC(=O)N[C@@H](Cc1ccccc1)C(=O)O", "note": "(plate: PM8)", "respiration area under curve": "9740 (active)"},
      {"smiles": "CC(C)C(NC(=O)C1CCCN1)C(=O)O", "note": "(stereo not given) (plate: PM8)", "respiration area under curve": "7080 (active)"},
      {"smiles": "CC[C@H](C)[C@H](N)C(=O)N[C@@H](CCSC)C(=O)O", "note": "(plate: PM6)", "respiration area under curve": 1290},
      {"smiles": "NC(N)=NCCC[C@H](N)C(=O)N[C@@H](CO)C(=O)O", "note": "(plate: PM6)", "respiration area under curve": "9350 (active)"},
      {"smiles": "NC(=O)CC[C@H](N)C(=O)N[C@@H](CCC(=O)O)C(=O)O", "note": "(plate: PM8)", "respiration area under curve": "9650 (active)"},
      {"smiles": "C[C@H](NC(=O)[C@@H]1CCCN1)C(=O)O", "note": "(plate: PM7)", "respiration area under curve": "8890 (active)"},
      {"smiles": "CC[C@H](C)[C@H](NC(=O)[C@@H](N)CC(C)C)C(=O)O", "note": "(plate: PM6)", "respiration area under curve": "6260 (active)"},
      {"smiles": "C[C@H](N)C(=O)N1CCC[C@H]1C(=O)O", "note": "(plate: PM6)", "respiration area under curve": "12000 (active)"},
      {"smiles": "CC(C)C[C@H](N)C(=O)N[C@@H](Cc1ccccc1)C(=O)O", "note": "(plate: PM6)", "respiration area under curve": "6750 (active)"},
      {"smiles": "CC(C)[C@H](NC(=O)[C@@H](N)CC(N)=O)C(=O)O", "note": "(plate: PM6)", "respiration area under curve": "7030 (active)"},
      {"smiles": "N[C@@H](CCC(=O)O)C(=O)N[C@@H](Cc1ccc(O)cc1)C(=O)O", "note": "(plate: PM6)", "respiration area under curve": 1140},
      {"smiles": "C[C@H](N)C(=O)N[C@@H](CC(N)=O)C(=O)O", "note": "(plate: PM6)", "respiration area under curve": "8960 (active)"},
      {"smiles": "NCC(=O)N[C@@H](CC(N)=O)C(=O)O", "note": "(plate: PM8)", "respiration area under curve": "14700 (active)"},
      {"smiles": "NC(=O)CC[C@H](NC(=O)[C@@H](N)CCC(N)=O)C(=O)O", "note": "(plate: PM6)", "respiration area under curve": "8430 (active)"},
      {"smiles": "CSCC[C@H](N)C(=O)N1CCC[C@H]1C(=O)O", "note": "(plate: PM7)", "respiration area under curve": "8120 (active)"},
      {"smiles": "N[C@@H](Cc1ccccc1)C(=O)N[C@@H](Cc1ccccc1)C(=O)O", "note": "(plate: PM7)", "respiration area under curve": "5220 (active)"}
    ]}
  ]
}
